About 410 targets per protein were measured; listed, in parts, are those with the strongest signals and a random draw of the rest.
What was measured:
Assay in all cases: glycan array binding signal (z-score within array); higher = stronger binding
Details in all cases: glycan notation: IUPAC condensed, linker removed
[1] = target: GalNAc(a1-3)GalNAc(b1-3)Gal(a1-4)Gal(b1-4)Glc
Method in brief: (§1)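 The binding signal is a Z-score computed within each array and averaged over linkers. Arrays of the same protein sequence at different concentrations or buffers were also averaged together. Data originate from 3228 arrays in the Consortium for Functional Glycomics database, kept only where the protein sequence was available.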

[2] = target: GalNAc(b1-3)Gal(a1-6)Gal(b1-4)Glc
Method in brief: as §1

[3] = target: GalNAc3S(b1-4)[Fuc(a1-3)]GlcNAc
Method in brief: as §1

Glc(a1-4)Glc = target: Glc(a1-4)Glc
Method in brief: as §1

GlcA(b1-3)Gal = target: GlcA(b1-3)Gal
Method in brief: as §1

[4] = target: GlcNAc(b1-2)Gal(b1-3)GalNAc
Method in brief: as §1

[5] = target: GlcNAc(b1-3)Gal(b1-4)GlcNAc(b1-2)Man(a1-3)[GlcNAc(b1-3)Gal(b1-4)GlcNAc(b1-2)Man(a1-6)]Man(b1-4)GlcNAc(b1-4)GlcNAc
Method in brief: as §1

[6] = target: GlcNAc(b1-3)Gal(b1-4)GlcNAc(b1-2)[GlcNAc(b1-3)Gal(b1-4)GlcNAc(b1-6)]Man(a1-6)[GlcNAc(b1-3)Gal(b1-4)GlcNAc(b1-2)Man(a1-3)]Man(b1-4)GlcNAc(b1-4)GlcNAc
Method in brief: as §1

[7] = target: GlcNAc(b1-3)Gal(b1-4)GlcNAc(b1-3)Gal(b1-4)GlcNAc(b1-2)Man(a1-3)[GlcNAc(b1-3)Gal(b1-4)GlcNAc(b1-3)Gal(b1-4)GlcNAc(b1-2)Man(a1-6)]Man(b1-4)GlcNAc(b1-4)GlcNAc
Method in brief: as §1

[8] = target: GlcNAc(b1-3)Gal(b1-4)GlcNAc(b1-3)Gal(b1-4)GlcNAc(b1-3)Gal(b1-4)GlcNAc(b1-2)Man(a1-3)[GlcNAc(b1-3)Gal(b1-4)GlcNAc(b1-3)Gal(b1-4)GlcNAc(b1-3)Gal(b1-4)GlcNAc(b1-2)Man(a1-6)]Man(b1-4)GlcNAc(b1-4)[Fuc(a1-6)]GlcNAc
Method in brief: as §1

[9] = target: GlcNAc(b1-3)Gal(b1-4)GlcNAc(b1-3)Gal(b1-4)GlcNAc(b1-3)Gal(b1-4)GlcNAc(b1-3)Gal(b1-4)GlcNAc(b1-2)Man(a1-3)[GlcNAc(b1-3)Gal(b1-4)GlcNAc(b1-3)Gal(b1-4)GlcNAc(b1-3)Gal(b1-4)GlcNAc(b1-3)Gal(b1-4)GlcNAc(b1-2)Man(a1-6)]Man(b1-4)GlcNAc(b1-4)GlcNAc
Method in brief: as §1

[10] = target: GlcNAc(b1-3)Gal(b1-4)GlcNAc(b1-6)[GlcNAc(b1-3)Gal(b1-3)]GalNAc
Method in brief: as §1

[11] = target: GlcNAc(b1-4)Gal(b1-4)GlcNAc
Method in brief: as §1

Kdn(a2-6)Gal(b1-4)GlcNAc = target: Kdn(a2-6)Gal(b1-4)GlcNAc
Method in brief: as §1

Man(a1-2)Man(a1-3)Man = target: Man(a1-2)Man(a1-3)Man
Method in brief: as §1

[12] = target: Man(a1-3)[Man(a1-6)]Man(a1-6)[Man(a1-3)]Man(b1-4)GlcNAc(b1-4)GlcNAc
Method in brief: as §1

[13] = target: Neu5Ac(a2-3)Gal(b1-3)GlcNAc6S
Method in brief: as §1

[14] = target: Neu5Ac(a2-3)Gal(b1-4)GlcNAc(b1-3)Gal(b1-4)GlcNAc(b1-3)Gal(b1-4)GlcNAc
Method in brief: as §1

[15] = target: Neu5Ac(a2-3)Gal(b1-4)[Fuc(a1-3)]GlcNAc(b1-3)GalNAc
Method in brief: as §1

[16] = target: Neu5Ac(a2-3)Gal(b1-4)[Fuc(a1-3)]GlcNAc6S
Method in brief: as §1

[17] = target: Neu5Ac(a2-3)[GalNAc(b1-4)]Gal(b1-4)GlcNAc
Method in brief: as §1

[18] = target: Neu5Ac(a2-3)[GalNAc(b1-4)]Gal(b1-4)GlcNAc(b1-3)GalNAc
Method in brief: as §1

Neu5Ac(a2-6)Gal = target: Neu5Ac(a2-6)Gal
Method in brief: as §1

[19] = target: Neu5Ac(a2-6)Gal(b1-3)GlcNAc(b1-3)[Gal(b1-4)GlcNAc(b1-6)]Gal(b1-4)Glc
Method in brief: as §1

[20] = target: Neu5Ac(a2-6)Gal(b1-4)GlcNAc(b1-2)Man(a1-3)[Neu5Ac(a2-6)Gal(b1-4)GlcNAc(b1-2)Man(a1-6)]Man(b1-4)GlcNAc(b1-4)[Fuc(a1-6)]GlcNAc
Method in brief: as §1

Neu5Ac(a2-6)GalNAc = target: Neu5Ac(a2-6)GalNAc
Method in brief: as §1

Neu5Ac(b2-6)GalNAc = target: Neu5Ac(b2-6)GalNAc
Method in brief: as §1

B1: Langerin K299A/K313A (Homo sapiens), Q9UJ71 (protein)
chain: STLNAQIPELKSDLEKASALNTKIRALQGSLENMSKLLKRQNDILQVVSQGWKYFKGNFYYFSLIPKTWYSAEQFCVSRNSHLTSVTSESEQEFLYKTAGGLIYWIGLTKAGMEGDWSWVDDTPFNKVQSARFWIPGEPNNAGNNEHCGNIAAPSLQAWNDAPCDATFLFICKRPYVPSEP
glycan array binding signal (z-score) [1]: 0.162 | glycan array binding signal (z-score) [2]: 0.155 | glycan array binding signal (z-score) [3]: -1 | glycan array binding signal (z-score) (Glc(a1-4)Glc): -0.103 | glycan array binding signal (z-score) (GlcA(b1-3)Gal): -0.832 | glycan array binding signal (z-score) [4]: 0.486 | glycan array binding signal (z-score) [5]: 0.619 | glycan array binding signal (z-score) [6]: 3.64 | glycan array binding signal (z-score) [7]: 0.828 | glycan array binding signal (z-score) [8]: 5.83 | glycan array binding signal (z-score) [9]: 2.75 | glycan array binding signal (z-score) [10]: -0.82 | glycan array binding signal (z-score) [11]: -0.886 | glycan array binding signal (z-score) (Kdn(a2-6)Gal(b1-4)GlcNAc): 0.407 | glycan array binding signal (z-score) (Man(a1-2)Man(a1-3)Man): -1.07 | glycan array binding signal (z-score) [12]: -0.582 | glycan array binding signal (z-score) [13]: -0.784 | glycan array binding signal (z-score) [14]: 0.361 | glycan array binding signal (z-score) [15]: 3.01 | glycan array binding signal (z-score) [16]: 0.192 | glycan array binding signal (z-score) [17]: -0.463 | glycan array binding signal (z-score) [18]: 0.982 | glycan array binding signal (z-score) (Neu5Ac(a2-6)Gal): 0.01 | glycan array binding signal (z-score) [19]: 0.329 | glycan array binding signal (z-score) [20]: 3.07 | glycan array binding signal (z-score) (Neu5Ac(a2-6)GalNAc): -0.621 | glycan array binding signal (z-score) (Neu5Ac(b2-6)GalNAc): -0.61

From the supplement of paper PMC8728848
